Among the test systems are DU-145 prostate; K-562 leukemia; MALME-3M melanoma; MDA-MB-231 breast; RXF 393 renal; SF-268 CNS; SF-539 CNS; UACC-257 melanoma; M14 melanoma.
What all share (test): NCI-60 one-dose screen, 48 h (100 = growth as untreated, 0 = no growth, -100 = all killed)
The next test has as its system SF-295 CNS. The conditions noted are these: 10 µM unless noted.

Where “and” joins values, the source holds several entries; their conditions need not be identical. Identical values can stand only once. The panel holds about 83,000 compounds, 20% with a hit somewhere; the sample as a whole holds those more often.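 A percent growth of 40 corresponds to 60% growth inhibition; 0 means no net growth; -100 means all cells died. Active threshold: below 10.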 A number with no mark means an inactive call. Calls of active or inactive are those of the source.

For `CO[C@H]1[C@H](O[C@@H]2C[C@@H]3C/C=C/C(=O)O[C@@H](CO)C[C@H](O)[C@@H]4C[C@H](C)[C@H](C/C=C\C=C\[C@H](C)C[C@H](C2)O3)O4)O[C@@H](C)[C@H](O)[C@H]1O`, the growth in the test with DU-145 prostate (10 µM unless noted) is 52.5%; with K-562 leukemia (10 µM unless noted), 25.4%; in the test with MALME-3M melanoma (10 µM unless noted), 85.5%; with MDA-MB-231 breast (10 µM unless noted), 92.9%; with RXF 393 renal (10 µM unless noted), 88%; in the test with SF-268 CNS (10 µM unless noted), 86.4%. Also, the growth with SF-295 CNS was 14.1%; in the test on SF-539 CNS (10 µM unless noted), 70.8%; in the test with UACC-257 melanoma (10 µM unless noted) it was 9.72% (active).

Consider `CCCC[C@H]1C(=O)O[C@H](C)[C@H](NC(=O)c2cccc(NC=O)c2O)C(=O)O[C@@H](C)[C@@H]1OC(=O)CC(C)C`, for which the growth was 85.9% in the test with DU-145 prostate (10 µM unless noted); 26.4% in the test on K-562 leukemia (10 µM unless noted); 44% in the test with MALME-3M melanoma (10 µM unless noted); 58.7% in the test with MDA-MB-231 breast (10 µM unless noted); 6.91% (active) in the test with RXF 393 renal (10 µM unless noted); 46.6% with SF-268 CNS (10 µM unless noted). Moreover, the growth is 9.04% (active) in the test on SF-295 CNS, 39.3% in the test on SF-539 CNS (10 µM unless noted) and 42.8% in the test on UACC-257 melanoma (10 µM unless noted).

For `COC[C@H]1OC(=O)c2coc3c2[C@@]1(C)C1=C(C3=O)[C@@H]2CCC(=O)[C@@]2(C)C[C@H]1OC(C)=O`, the growth was 45.2% in the test on DU-145 prostate (10 µM unless noted); 70.7% in the test on K-562 leukemia (10 µM unless noted); 32.8% in the test on MALME-3M melanoma (10 µM unless noted); 67.8% in the test with MDA-MB-231 breast (10 µM unless noted); 10.4% in the test with RXF 393 renal (10 µM unless noted); 51.8% in the test on SF-268 CNS (10 µM unless noted). Further, the growth was 39.5% in the test on SF-295 CNS, 28.6% in the test on SF-539 CNS (10 µM unless noted) and 23% in the test on UACC-257 melanoma (10 µM unless noted).

As for `CC(=O)OCC1OC([S-])C(OC(C)=O)C(OC(C)=O)C1OC(C)=O.[Au+].c1ccc(CN2[CH-]N(Cc3ccccc3)C(c3ccccc3)=C2c2ccccc2)cc1`, the growth in the test on DU-145 prostate (4.75 µM) is 10.1%; with DU-145 prostate (10 µM) it was 11.3%; with K-562 leukemia (4.75 µM) it was -15.1% (active); in the test on K-562 leukemia (10 µM), -6.23% (active); in the test on MALME-3M melanoma (4.75 µM), -20.1% (active); in the test with MALME-3M melanoma (10 µM) it was -49% (active). In addition, the growth was -43.6% (active) in the test on MDA-MB-231 breast (4.75 µM); -55.7% (active) with MDA-MB-231 breast (10 µM); -65.4% (active) in the test on RXF 393 renal (4.75 µM); -75% (active) in the test on RXF 393 renal (10 µM); -6.05% (active) with SF-268 CNS (4.75 µM); -36% (active) in the test with SF-268 CNS (10 µM). For the same molecule, the growth is 14.3% in the test on SF-539 CNS (4.75 µM); 41.8% in the test with SF-539 CNS (10 µM); -17.4% (active) with UACC-257 melanoma (4.75 µM); 20.6% with UACC-257 melanoma (10 µM); 8.95% (active) in the test on M14 melanoma (4.75 µM); -12% (active) with M14 melanoma (10 µM).

`Cc1cc[c-]cc1.Fc1c[c-]c(-c2ccccn2)c(F)c1.N#CCC[PH+](CCC#N)c1ccccc1.[Pt+2]`: the growth was 57.6% in the test with DU-145 prostate (10 µM unless noted); 11.6% in the test with K-562 leukemia (10 µM unless noted); 0.385% (active) in the test on MALME-3M melanoma (10 µM unless noted); 13.7% in the test on MDA-MB-231 breast (10 µM unless noted); -36% (active) with RXF 393 renal (10 µM unless noted); 46% in the test on SF-268 CNS (10 µM unless noted). The figures for the growth in the test on SF-295 CNS, in the test with SF-539 CNS (10 µM unless noted) and in the test with UACC-257 melanoma (10 µM unless noted) were 85.2%, 48.3% and 62.4%, respectively.

Turning to `Nc1nc(=S)nc(N)[nH]1`, the growth is 113% with DU-145 prostate (10 µM unless noted); 103% in the test with K-562 leukemia (10 µM unless noted); 102% in the test on MALME-3M melanoma (10 µM unless noted); 92.1% in the test with MDA-MB-231 breast (10 µM unless noted); 101% in the test on RXF 393 renal (10 µM unless noted); 93.3% in the test on SF-268 CNS (10 µM unless noted). Further, the growth in the test with SF-295 CNS is 95.9%; in the test with SF-539 CNS (10 µM unless noted) it was 97.1%; in the test on UACC-257 melanoma (10 µM unless noted), 87.2%.

As to `O=C(Cc1ccccc1)c1ccccc1`, the growth with DU-145 prostate (10 µM unless noted) was 105%; with K-562 leukemia (10 µM unless noted) it was 104%; in the test with MALME-3M melanoma (10 µM unless noted), 98.7%; in the test on MDA-MB-231 breast (10 µM unless noted), 110%; in the test with RXF 393 renal (10 µM unless noted) it was 103%; in the test on SF-268 CNS (10 µM unless noted), 103%. Also, the growth is 112% in the test with SF-295 CNS, 98.8% in the test on SF-539 CNS (10 µM unless noted) and 98% in the test on UACC-257 melanoma (10 µM unless noted).

For the molecule `C[C@]12CCc3sc(Nc4ccc(F)cc4)nc3C1=CC[C@@H]1[C@@H]2CC[C@]2(C)C(=O)CC[C@@H]12`, the growth in the test on DU-145 prostate (10 µM unless noted) is 19.3%; with K-562 leukemia (10 µM unless noted) it was 5.92% (active); with MALME-3M melanoma (10 µM unless noted) it was 78.7%; in the test on MDA-MB-231 breast (10 µM unless noted), 84.4%; in the test with RXF 393 renal (10 µM unless noted), 13.2%; in the test with SF-268 CNS (10 µM unless noted), 69.3%. Besides, the growth is 28.7% in the test with SF-295 CNS, 54.4% in the test with SF-539 CNS (10 µM unless noted) and 85.9% in the test with UACC-257 melanoma (10 µM unless noted).

As for `O=c1[nH]c(=O)n(Cl)c(=O)n1Cl`, the growth in the test on DU-145 prostate (10 µM unless noted) was 142%; in the test with K-562 leukemia (10 µM unless noted), 109%; with MALME-3M melanoma (10 µM unless noted) it was 106% and 110%; in the test with MDA-MB-231 breast (10 µM unless noted), 99.1% and 113%; with RXF 393 renal (10 µM unless noted) it was 114% and 120%; with SF-268 CNS (10 µM unless noted) it was 108% and 136%. The growth in the test on SF-295 CNS was 101% and 114%; with SF-539 CNS (10 µM unless noted), 106% and 92.5%; in the test with UACC-257 melanoma (10 µM unless noted), 99.5% and 117%.

As for `Nc1ccc(S(=O)(=O)F)cc1`, the growth was 107% with DU-145 prostate (10 µM unless noted); 91.8% with K-562 leukemia (10 µM unless noted); 95.2% with MALME-3M melanoma (10 µM unless noted); 117% in the test on MDA-MB-231 breast (10 µM unless noted); 100% with RXF 393 renal (10 µM unless noted); 99.8% with SF-268 CNS (10 µM unless noted). Further, the growth is 102% in the test on SF-295 CNS, 103% in the test with SF-539 CNS (10 µM unless noted) and 110% in the test on UACC-257 melanoma (10 µM unless noted).

As for `CN1CCC2(CC1)C(C#N)C(=O)NC(=O)C2C#N` (stereo not drawn), the growth is 112% in the test with DU-145 prostate (10 µM unless noted); 94.5% in the test on K-562 leukemia (10 µM unless noted); 107% in the test with MALME-3M melanoma (10 µM unless noted); 101% in the test with MDA-MB-231 breast (10 µM unless noted); 104% with RXF 393 renal (10 µM unless noted); 107% in the test on SF-268 CNS (10 µM unless noted). The growth in the test with SF-295 CNS is 94.1%; in the test with SF-539 CNS (10 µM unless noted), 94.9%; in the test on UACC-257 melanoma (10 µM unless noted), 90.7%.

Turning to `COc1ccc(N(CC(=O)NCCC[Te]c2ccccc2)C(=O)c2ccccc2)cc1`, the growth in the test on DU-145 prostate (10 µM unless noted) is 66.6%; in the test on K-562 leukemia (10 µM unless noted) it was 56.1%; in the test with MALME-3M melanoma (10 µM unless noted), 129%; with MDA-MB-231 breast (10 µM unless noted) it was 14.2%; in the test with RXF 393 renal (10 µM unless noted), 133%; in the test on SF-268 CNS (10 µM unless noted), 39.2%. In addition, the growth in the test with SF-295 CNS is -7.61% (active); with SF-539 CNS (10 µM unless noted) it was 31.4%; with UACC-257 melanoma (10 µM unless noted) it was 95.4%; in the test on M14 melanoma (10 µM unless noted), 32.1%.
